Sa helicase inh = S. aureus DNA helicase inhibition | purified S. aureus helicase, fluorescence unwinding assay | inhibition, % (concentration not given with the values) | 0.05% of 120,000 active | AID 485395; in the data active means inhibition above about 25%, passing the limit was not always enough
Sa growth 42C = blocks Staphylococcus aureus growth; 0.53% of 170,000 active; S. aureus RN4220 growth, OD600, 20 h, 42 °C; active compounds read low; relative growth, % (no concentration beside the values);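 active means relative growth at most 50% at the other temperature and 20+ points below 30 °C, or under 10% at both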
Hits are given with their value; n = inactive; x = not tested or not shown; ! = a repeat was not active. Most compounds without a hit are left out; they make up all but 0.52% or so of the library.

SMILES | Sa helicase inh | Sa growth 42C
O=c1cc(-c2ccc(F)cc2)c2c([nH]1)Oc1c(nc(-c3ccccc3)[nH]c1=O)O2 | n | n
COc1ccc(-c2[nH]c3ccccc3c2SCCNC(C)=O)cc1 | n | x
CCN(CC)CCCNc1nc2cc(OC)c(OC)cc2c2nc(-c3cccnc3)nn12 | n | n
C(=Nc1cccnc1)c1ccccc1 | n | n
O=C(O)C1=C(CSc2nnnn2CS(=O)(=O)O)CS[C@@H]2C(NC(=O)[C@H](O)c3ccccc3)C(=O)N12 (some centres undefined) | x | -0.7
Cc1ccc(NC(=O)c2ccc(=O)n(CC(=O)Nc3cccc(C)c3)n2)cc1 | x | n
CC(=O)Nc1ccccc1-c1nc2ccccc2[nH]c1=O | n | n
CCOC(=O)C1CCN(C2=NC(C)C(=O)N2c2ccc(C)cc2)CC1 (centres undefined) | n | n
CCc1ccccc1-n1c(=O)oc2ccc(Cl)cc2c1=O | n | -0.8
O=C(C1CC2c3ccccc3C1c1ccccc12)N1CCOCC1 (centres undefined) | n | n
N#CCCN(C(=O)c1cncc(Br)c1)c1ccccc1F | n | n
CCc1[nH]c(=S)c(C#N)c(-c2ccccc2)c1C(=O)OC | n | n
N#CC(C#N)=NNc1ccc2c(c1)OCO2 | n | 0.6
CCn1c2ccccc2c2cc(N=C=S)ccc21 | n | n
CC[n+]1c(C)sc2ccccc21 | n | n
CC(C)Cn1cnc2c1c(=O)n(Cc1coc(-c3ccccc3)n1)c(=O)n2Cc1ccccc1 | n | n
Cc1nc(-c2cccc(NC(=O)/C=C\C(=O)O)c2)cs1 | n | x
O=C(CCN1C(=O)c2ccccc2C1=O)Oc1cccc2cccnc12 | n | -0.6
COc1cccc(N/C=C(\C#N)c2nc(-c3ccccc3)cs2)c1 | n | x
N#CC1=C(CBr)NC(CBr)=C(C#N)C12CCCCC2 | 48 | n
Oc1c(I)cc(Cl)c2cccnc12 | n | 1.3!
CC(Oc1cc(O)c2c(=O)cc(-c3ccccc3)oc2c1)C(=O)O (centres undefined) | x | n
N#Cc1cccc(NC(=O)Nc2cccn(Cc3ccccc3)c2=O)c1 | n | n
Cc1ccc(CNCc2cccn2-c2nc3ccccc3s2)cc1 | n | n
O=C(/C=C\c1ccco1)Oc1cccc2cccnc12 | n | 1.6
SMILES | Sa helicase inh | Sa growth 42C
CCn1cnc2cc(NCc3cccc(OC)c3)ccc21 | n | n
NNc1nnc(-c2ccccc2)c(-c2ccccc2)n1 | n | n
CO[C@@H]1[C@@H](O[C@@H]2O[C@H](C)[C@@H](O[C@H]3C[C@@](C)(O)[C@H](O)[C@H](C)O3)[C@H](N(C)C)[C@H]2O)[C@@H](CC=O)C[C@@H](C)[C@@H](O[C@H]2CC[C@H](N(C)C)[C@@H](C)O2)/C=C/C=C/C[C@H](C)OC(=O)C[C@H]1O | x | n
O=C1S/C(=C/c2ccccc2F)C(=O)N1CNc1ccccc1 | n | n
O=C1c2ccccc2C(=O)c2c1oc1c3c(ccc21)OCN(C1CCS(=O)(=O)C1)C3 (centres undefined) | n | 7.6
CC(C)(C)c1ccc(Cn2c(=N)n(CC(=O)c3ccco3)c3ccccc32)cc1 | n | -0.6
CC(=O)O[C@H]1C[C@@]2(C)[C@@H](C[C@@H](O)C3[C@]2(C)CC[C@H]2[C@H](C)[C@H](O)CC[C@]32C)/C1=C(/CCC=C(C)C)C(=O)O (some centres undefined) | x | 0.6
CO[C@@H]1[C@@H](OC(N)=O)[C@@H](O)[C@H](Oc2ccc3c(O)c(NC(=O)c4ccc(O)c(CC=C(C)C)c4)c(=O)oc3c2C)OC1(C)C | x | -0.8
O=C1NCCN=C1CC(=O)c1ccccc1 | n | n
c1ccc(-c2ccc(C(c3ccccc3)n3ccnc3)cc2)cc1 (centres undefined) | x | 1.6
CCCS(=O)(=O)c1ncc(Cl)c(C(=O)N(Cc2ccccc2)Cc2ccco2)n1 | x | 1.2
Cc1ccc(OC(=O)c2cc(-c3ccc4c(c3)OCCO4)on2)cc1C | x | 2.2
O=c1[nH]c(-c2ccccc2)cs1 | n | n
FC(F)(F)c1cccc(Nc2nc3nonc3nc2Nc2ccc(Cl)cc2)c1 | x | n
COc1cc(OC)c(C(=O)OCC#N)cc1OC | n | n
Cc1ccc(N2C(=O)c3ccccc3C2=O)cc1 | n | n
Cc1ccc(-n2c(O)c(C=Nc3ncnc4nc[nH]c34)c3ccccc3c2=O)cc1C | n | n
C[C@H]1COc2c(N3CCN(C)CC3)c(F)cc3c(=O)c(C(=O)O)cn1c23 | x | -0.5
CC(Nc1nc(C(C)(C)C)cs1)=C(C#N)C#N | n | 4.2
CCc1ccc(S(=O)(=O)N(C)C2CCS(=O)(=O)C2)cc1 (centres undefined) | n | n
COc1ccccc1/C=N/N(CCC#N)C1=NS(=O)(=O)c2ccccc21 | n | n
CS(=O)(=O)c1ccc([C@@H](O)[C@@H](CF)NC(=O)C(Cl)Cl)cc1 | x | -0.4
CCN(CC)c1ccc(-c2cc(C(=O)O)c3c(ccc4ccccc43)n2)cc1 | n | n
O=C(CSc1c[nH]c2ccccc12)NCc1ccccc1 | n | x
Cn1c(SCCN2CCCC2)nnc1C1CCN(C(=O)Cc2cccc(Cl)c2)CC1 | n | n
SMILES | Sa helicase inh | Sa growth 42C
O=c1c2ccccc2nnn1CSc1nc2cc(Cl)ccc2s1 | n | n
O=C1CCC(=O)N1c1ccc(OC(F)(F)F)cc1 | x | n
CN1CCN(c2c(F)cc3c(=O)c(C(=O)O)cn4c3c2SCC4)CC1 | x | -0.4
FC(F)(F)c1ccccc1Nc1nc(-c2cccnc2)cs1 | n | n
O=C(CSc1ccc(S(=O)(=O)N2CCN(Cc3ccccc3)CC2)cn1)NC(=O)NC1CCCC1 | n | n
COc1ccc(CCNC(=O)CSc2nnc3sc4ccccc4n23)cc1 | n | n
N#Cc1c(NC2=CC(=O)CCC2)sc2c1CCCC2 | n | n
COc1ccccc1C(=O)CSc1ccc(Cl)cc1 | n | 6.6
O=c1c2ccccc2cnn1-c1ccc(F)cc1F | n | n
CC(=O)Oc1ccccc1C(=O)Nc1ccc(OC(F)F)cc1 | n | 4.2
CSCc1nnc(NC(=O)c2ccc(S(=O)(=O)N(CC(C)C)CC(C)C)cc2)o1 | n | -0.4
Cc1cc(F)c(F)cc1C(=O)N1CCN(C)CC1 | n | n
CO/N=C(\C(=O)N[C@@H]1C(=O)N2C(C(=O)O)=C(COC(C)=O)CS[C@H]12)c1csc(N)n1 | x | -0.8
CCC(=O)O[C@H]1[C@H](O[C@@H]2[C@@H](C)[C@H](O[C@H]3C[C@@](C)(OC)[C@@H](O)[C@H](C)O3)[C@@H](C)C(=O)O[C@H](CC)[C@@](C)(O)[C@H](O)[C@@H](C)C(=O)[C@H](C)C[C@@]2(C)O)O[C@H](C)C[C@@H]1N(C)C | x | -0.9
O=S(=O)(c1ccc(NC2CCN(Cc3ccccc3)CC2)nc1)N1CCCCC1 | 38.0 | n
COc1ccc(CCNC(=O)Cn2cnc3c(cnn3-c3ccccc3)c2=O)cc1OC | n | n

Source: PubChem BioAssay
